Screen size: about 420,000 compounds; about 64,000 (15%) were called active. About 27% were inconclusive and are not listed. Calls follow the shape of the dose curve; as a rule, active = well fitted inhibition curve with a large enough effect; inconclusive = small, poorly fitted or top-dose-only effect; inactive = flat fitted curve, though single readings scatter. A selection follows. Where a call stands in place of a potency, no number is given.
Assay: qHTS for Inhibitors of human tyrosyl-DNA phosphodiesterase 1 (TDP1): qHTS in cells in absence of CPT; also: nearly all actives have a fitted effect of over 55% in size
Conditions: DT40 Tdp1-/- hTDP1 cells, no CPT, ATP luminescence, 48 h; activity change, negative = growth inhibition: at 46.2 µM (top of the series)
Outline: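 Seeded 400 DT40-hTDP1 cells/well (vehicle DMSO, no 20 nM CPT); pinned compounds; ≥48 hr at 37 °C; CellTiter-Glo luminescence as viability measure.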
Potency is read from the fitted curve at half-maximal effect.

Row | SMILES | Potency
1 | Cc1ccc(NC(=O)c2ccn(C(=O)Nc3ccccc3)n2)c(C)c1 | inactive
2 | COc1cc2ccccc2cc1C(=O)Nc1ccc(NC(=O)c2cccs2)cc1 | 20.6 µM (active)
3 | C[C@H]1CN([C@@H](C)CO)C(=O)CCCn2cc(nn2)CO[C@@H]1CN(C)C(=O)Nc1ccccc1 | inactive
4 | O=C1[C@H]2[C@@H](c3ccc(Cl)cc3)N3C(=O)N(c4cccc(F)c4)C(=O)[C@@]3(Cc3ccccc3)[C@H]2C(=O)N1C1CCCCC1 | inactive
5 | COc1ccccc1NC(=O)Cn1cnc2ccc(S(=O)(=O)N3CCC(C)CC3)cc2c1=O | 23.1 µM (active)
6 | COc1cccc(CNCCc2c[nH]c3ccccc23)c1OCc1ccccc1F | 20.6 µM (active)
7 | Cc1cc(C)c(S(=O)(=O)c2ccc(F)cc2C)c(=O)[nH]1 | inactive
8 | O=C(NCc1ccncc1)C(=O)NCc1ccco1 | inactive
9 | Cc1csc[n+]1CCC1CCCCC1 | 10 µM (active)
10 | CCCS(=O)(=O)N1CCN=C1SCc1cccc(F)c1 | inactive
11 | Cc1ccc(CNC(=O)CSc2c3c(nc4cc(Cl)ccc24)CCCC3)cc1 | 14.6 µM (active)
12 | O=c1c2c(nc3nc[nH]n13)CCC2 | inactive
13 | Cc1cccc(OCC(=O)Nc2ccc(C(=O)O)cc2NC(=O)COc2cccc(C)c2)c1 | inactive
14 | CCOc1cc(C(=O)Nc2ncccn2)cc(OCC)c1OCC | inactive
15 | Cc1ccc(NC(=O)Cn2cnc3nc4c(cc3c2=O)CCCC4)cc1Cl | inactive
16 | COc1ccccc1OCC(=O)OCn1c(SC)nnc(C)c1=O | inactive
17 | COC(=O)C1CCCCN1C(=O)c1ccc(OC2CCN(C(C)=O)CC2)c(OC)c1 (centres undefined) | inactive
18 | O=c1c(Cl)c(NC2CC2)cnn1-c1ccccc1 | inactive
19 | COc1ccc(C(C)(NC(C)=O)c2nc(-c3ccc(S(C)(=O)=O)cc3)cs2)cc1 (centres undefined) | inactive
20 | c1ccc(-n2nnnc2N2CCOCC2)cc1 | inactive
21 | CN(CCOc1ccc(CC2SC(=O)NC2=O)cc1)c1ccccn1 (centres undefined) | inactive
22 | Cc1ccc(C)c(CN2C(=O)c3ccccc3S(=O)c3ccc(C(=O)N4CCOCC4)cc32)c1 (centres undefined) | inactive
23 | CCCCNC(=O)C(=O)c1ccccc1NC(C)=O | inactive
24 | Cc1cccc(Cn2c(SCCO)nc3c2c(=O)n(C)c(=O)n3C)c1 | 14.6 µM (active)
25 | CCC(C)c1ccc(NC(=S)N2CCCC2)cc1 (centres undefined) | 10.3 µM (active)
26 | CCN(CC)C(=O)CSc1nc2cc3c(cc2c(=O)n1CCCC(=O)NCc1ccc2c(c1)OCO2)OCO3 | 16.4 µM (active)

Row | SMILES | Potency
27 | CC(C)(C)NC(=O)Cn1cnc([N+](=O)[O-])n1 | inactive
28 | Nc1cc2c(cc1Br)-c1ccc(F)cc1C2=O | inactive
29 | Cc1cc(C)cc(NC(=O)CCS(=O)(=O)c2cc3c4c(c2)CCN4C(=O)CC3)c1 | inactive
30 | O=[N+]([O-])c1ccccc1OCCCCN1CCCCC1 | inactive
31 | O=C(Nc1nccs1)c1cc(S(=O)(=O)N2CCOCC2)c(Cl)cc1Cl | inactive
32 | CC(C)CC(CCc1ccccc1)OS(N)(=O)=O (centres undefined) | inactive
33 | Cc1cccc(OCC(=O)NC2CC(C)(C)NC(C)(C)C2)c1 | inactive
34 | O=C(NC(=O)c1ccc(Cl)c(Cl)c1)OC1CCS(=O)(=O)C1 (centres undefined) | inactive
35 | O=C(CN1CCCSc2ccccc21)N1CCN(S(=O)(=O)c2ccccc2)CC1 | inactive
36 | O=C(COC(=O)c1ccc(F)cc1)Nc1ccc2c(c1)OCO2 | inactive
37 | O=C(N=C1SC2CS(=O)(=O)CC2N1c1ccccc1)c1ccccc1 (centres undefined) | inactive
38 | Cc1ccc(CCNC(=O)c2nnc(Cc3cccc(F)c3)o2)cc1 | inactive
39 | CC1(C)CC(N(Cc2ccccc2)C(=O)Cc2ccccc2)CCO1 (centres undefined) | inactive
40 | CCc1c(C)c2c(C)[nH]nc2oc1=O | inactive
41 | COc1cccc(NC(=O)CSc2nnc(-c3cccnc3)o2)c1 | inactive
42 | Cc1ccc(Cc2c(-c3ccco3)nc3ccc(Cl)cn23)cc1 | 11.6 µM (active)
43 | O=C(Cc1ccccc1)NCc1ccc(F)cc1 | inactive
44 | CC(=O)Nc1ccc(S(=O)(=O)NNC(=O)CCc2ccccc2)cc1 | inactive
45 | N#Cc1cccc(-c2ccc3ncnc(NCc4cccs4)c3c2)c1 | 23.1 µM (active)
46 | N#CCCn1ncc2ccccc21 | inactive
47 | COc1ccc(-n2nc(C(=O)NCC(=O)N3CCC(C(N)=O)CC3)c3ccccc3c2=O)cc1OC | inactive
48 | Cc1nc2nc[nH]n2c(=O)c1NC(=O)c1cccc(OCC(C)C)c1 | inactive
49 | CCCCCc1ccc(-c2cn(Cc3ccc4ccccc4c3)nn2)cc1 | inactive
50 | Cc1ccc(CCN2CC(C(=O)O)CC2=O)cc1 (centres undefined) | inactive
51 | Fc1ccc(CSc2nc(NCc3ccccc3)c3ccccc3n2)cc1 | 16.4 µM (active)
52 | COc1cccc(CNC(=O)CCc2nc(-c3ccc(C)cc3)no2)c1 | inactive

Row | SMILES | Potency
53 | CN1/C(=C\C=C2\N=C(c3ccc(F)cc3)OC2=O)C(C)(C)c2ccccc21 | 23.1 µM (active)
54 | CCOc1ccc(C(=O)Nc2cccc(SC)c2)cc1 | 9.2 µM (active)
55 | CC(Nc1nc(C(F)(F)F)nc2ccccc12)c1cccs1 (centres undefined) | 20.6 µM (active)
56 | COc1cc(C(=S)N2CCOCC2)cc(OC)c1OC(=O)c1cc([N+](=O)[O-])cc([N+](=O)[O-])c1 | inactive
57 | CC1CCCN(CC(=O)Nc2cc(Cl)ccc2Oc2ccccc2)C1 (centres undefined) | 16.4 µM (active)
58 | COc1ccc(-c2noc(CN(C)S(=O)(=O)c3ccc(C)cc3)n2)cc1 | 18.4 µM (active)
59 | COCCNC(=O)CSc1c(C)cnc2c1c(=O)n(C)c(=O)n2C | inactive
60 | Cc1cccc(N2CCN(C(c3ccccc3)c3nnnn3CC3CCCO3)CC2)c1C (centres undefined) | 11.6 µM (active)
61 | COc1ccc(S(=O)(=O)N2CCN(C(=O)N(C)C)C2C)cc1 (centres undefined) | inactive
62 | O=C(C=CC(=O)Nc1ccc(F)cc1F)Nc1ccc(F)cc1F | inactive
63 | CCOC(=O)c1csc(NC(=O)c2ccc(S(=O)(=O)N3CCCC3)cc2)n1 | inactive
64 | COc1ccc(S(=O)(=O)N(C)CC(=O)NCCCN2CCOCC2)cc1Cl | inactive
65 | Cc1ccc(C(=O)Nc2nc3ccc(Cl)cc3s2)o1 | inactive
66 | Cc1noc(C)c1C(=O)OCC(=O)N1CCN(S(=O)(=O)c2ccc3ccccc3c2)CC1 | inactive
67 | O=C(Nc1cccnc1)c1ccc(Cl)c([N+](=O)[O-])c1 | inactive
68 | COCCn1c(C)cc(C(=O)CSc2ncnc3sc4c(c23)CCC4)c1C | inactive
69 | C[C@H](NC(=O)C1CCN(S(=O)(=O)c2ccccc2)CC1)C(=O)NCc1ccccc1 | inactive
70 | CCCCN1CC(CO)Oc2cccc(F)c2S1(=O)=O (centres undefined) | inactive
71 | Cc1ccc(S(=O)(=O)N2CCCCC2)cc1C(=O)N1CCN(CCO)CC1 | inactive
72 | CCOc1ccc(C2CC(=O)c3c([nH]c(C(=O)OCc4ccccc4)c3C)C2)cc1 (centres undefined) | 13 µM (active)
73 | Cn1c(CNC(=O)C(C)(C)C)nc2ccccc21 | inactive
74 | COC(C[C@@H](O)C[C@H](O)[C@H](C)OCc1ccccc1)OC | inactive
75 | COC(=O)C1=C(c2ccccc2)c2ccccc2S(=O)(=O)N1CC(=O)Nc1ccccc1C(F)(F)F | inactive
76 | Cc1ccc(-n2nc(CO)c(C(=O)NCCc3ccccc3)n2)cc1 | inactive
77 | CC(CC(=O)O)C(=O)c1ccc(Cl)c([N+](=O)[O-])c1 (centres undefined) | inactive
78 | COc1cccc(/C=C/C(=O)OCC(=O)N2CCCc3ccccc32)c1 | inactive

Row | SMILES | Potency
79 | O=C(CSc1ccccc1F)NC1CCS(=O)(=O)C1 (centres undefined) | inactive
80 | Cc1c(Cl)cccc1NC(=O)NCCCN1CCCC1=O | inactive
81 | O=C(NCCc1ccc2c(c1)OCCO2)c1cc2ccccc2o1 | 20.6 µM (active)
82 | Cc1ccc(C(=O)NC(C)c2ccccc2)cc1Br (centres undefined) | inactive
83 | CN(Cc1ccccc1)C(=O)c1cn(C)c2ccc(S(=O)(=O)N(C)C3CCCCC3)cc2c1=O | inactive
84 | O=C(CNC(=O)c1ccc2ccccc2c1)Nc1ncccc1O | inactive
85 | COc1ccccc1CNC(=O)COn1nnc2ccc(S(=O)(=O)N3CCOCC3)cc21 | inactive
86 | Cc1nc2nc(SCC(=O)NCc3ccco3)nn2c(C)c1Cc1ccccc1 | inactive
87 | C[C@@H]1CC[C@]2(O[C@@H](CCO)C[C@H](O)[C@H]2O)O1 | inactive
88 | CCOc1ccc(N(CC(=O)NCC2CCCO2)S(=O)(=O)c2ccc(C)cc2)cc1 (centres undefined) | inactive
89 | CCCCN(CC)C(=O)c1ccc2c(c1)OCO2 | inactive
90 | c1ccc2cc(OCCN3CCCC3)ccc2c1 | inactive
91 | COc1ccc(NC(=O)c2cccc3c2C(=O)N(CC2CCCO2)C3)cc1OC (centres undefined) | 23.1 µM (active)
92 | CCN(C(=O)COC(=O)c1c(NC(C)=O)sc(C)c1C)C1CCS(=O)(=O)C1 (centres undefined) | inactive
93 | O=C1c2ccccc2C(O)N1Cc1ccccc1Cl (centres undefined) | inactive
94 | Cn1nnnc1SCC(=O)Nc1sccc1C(N)=O | inactive
95 | CC(C)(Oc1ccc(Cl)cc1)C(=O)OCC(=O)NCCc1ccc(S(N)(=O)=O)cc1 | inactive
96 | COc1ccc(C(=O)NNc2cc(C)nc(NNC(=O)c3ccc(OC)cc3)n2)cc1 | inactive
97 | CCc1ccc(NC(=O)CN2C(=O)CSC2=O)cc1 | inactive
98 | CC(NC(=O)c1ccccc1C(=O)O)c1ccc(-n2ccnc2)cc1 (centres undefined) | inactive
99 | COc1cc(C(=O)N(Cc2ccc(N(C)C)cc2)C2CCS(=O)(=O)C2)cc(OC)c1OC (centres undefined) | inactive
100 | CCC(=O)Nc1cccc(NC(=O)CSc2nnc(-c3ccc(NS(C)(=O)=O)cc3)n2C)c1 | inactive
101 | CC1Cc2ccccc2N1CC(=O)Nc1ccc(S(N)(=O)=O)cc1 (centres undefined) | inactive
102 | CCOc1cc(NC(=O)CCl)c(OCC)cc1NC(C)=O | 16.4 µM (active)
103 | Cc1c(NC(=S)NC(=O)CCc2ccccc2)c(=O)n(-c2ccccc2)n1C | inactive
104 | O=C(CCCn1c(=O)c2sccc2n(CC(=O)NCC2CCCO2)c1=O)NCc1ccco1 (centres undefined) | inactive

— PubChem BioAssay AID686978 (National Center for Advancing Translational Sciences (NCATS), 2013)
